Data as given in PubChem BioAssay (EPA / NIEHS).
Values joined by “and” are separate entries in the source; they are usually repeats but may differ in a detail not shown here. Identical values can stand only once. Records with an inconclusive call do not appear. The source holds several records for some structures; these can differ, active in one and inactive in another. Active and inactive are the calls of the source. The calls were made as follows, unless noted: active = hit-call score of the fitted dose curve at least 0.9, where 1 is the maximum; inconclusive = response in the unintended direction; inactive = score below 0.9.

Assays:
[1] = target: Cellular tumor antigen p53 (Homo sapiens) (UniProt P04637); experiment: TOX21_p53_BLA_p2_ratio: Tox21 HCT-116 p53 Agonism Beta-lactamase Assay, Ratio, Phase 2 (AID 2283592)
Method in brief: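 Read-out is the blue/green (460/530 nm, 405 nm excitation) ratio after 2 h CCF4-AM loading, fitted as gain versus DMSO. Compounds, pinned at 217-fold dilution from DMSO stocks, stayed 16 h on HCT-116 beta-lactamase reporter cells seeded 5 h earlier.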

[2] = TOX21_p53_BLA_p3_viability: Viability Assessment in the Tox21 HCT-116 p53 Agonism Beta-lactamase Assay, Phase 3 (AID 2283593);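 also: cells exposed to compound for 16 h before reading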
Method in brief: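 HCT116 cells, 4000/well, dosed 5 h after plating by pin transfer (217-fold dilution from DMSO stock) and incubated 16 h at 37C, 5% CO2. Viability read as ATP luminescence with CellTiter-Glo after 30 min at room temperature.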

[3] = target: Cellular tumor antigen p53 (Homo sapiens) (UniProt P04637); experiment: TOX21_p53_BLA_p3_ratio: Tox21 HCT-116 p53 Agonism Beta-lactamase Assay, Ratio, Phase 3 (AID 2283596)
Method in brief: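 Cells were seeded at 4000/well, rested 5 h at 37C, then dosed with DMSO compound solutions (217-fold dilution) for 16 h. CCF4-AM substrate was loaded for 2 h at room temperature, and the 460/530 nm emission ratio was fitted for gain of signal versus DMSO.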

[4] = TOX21_p53_BLA_p4_viability: Viability Assessment in the Tox21 HCT-116 p53 Agonism Beta-lactamase Assay, Phase 4 (AID 2283597);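 also: hits lower the luminescence signal meaning cytotoxicity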
Method in brief: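 Cytotoxicity as reduced cellular ATP (CellTiter-Glo luminescence, 30 min room temperature), measured in the same wells following the CCF4 FRET p53 reading. Human HCT-116 cells received compounds in DMSO (217-fold dilution) for 16 h.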

[5] = target: Cellular tumor antigen p53 (Homo sapiens) (UniProt P04637); experiment: TOX21_p53_BLA_p5_ratio: Tox21 HCT-116 p53 Agonism Beta-lactamase Assay, Ratio, Phase 5 (AID 2283599)
Method in brief: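 HCT-116 p53-bla cells (4000/well) plated 5 h, dosed with compound (217-fold DMSO dilution) for 16 h at 37 C; CCF4-AM substrate 2 h at room temperature. Activity is the 460/530 nm emission ratio (405 nm excitation), fitted in gain-of-signal direction versus DMSO.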

[6] = TOX21_p53_BLA_p5_viability: Viability Assessment in the Tox21 HCT-116 p53 Agonism Beta-lactamase Assay, Phase 5 (AID 2283600)
Method in brief: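 Viability came from CellTiter-Glo ATP luminescence, read after 30 min at room temperature. Before this, HCT-116 p53-bla cells (4000/well) had 16 hours of compound exposure at 37C, with DMSO stocks diluted 217-fold on transfer.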

[7] = target: Cellular tumor antigen p53 (Homo sapiens) (UniProt P04637); experiment: TOX21_p53_BLA_p4_ratio: Tox21 HCT-116 p53 Agonism Beta-lactamase Assay, Ratio, Phase 4 (AID 2283601)
Method in brief: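 HCT-116 p53 beta-lactamase reporter cells (4000/well) preincubated 5 h, then compound (217-fold dilution of DMSO stock) for 16 h at 37C. CCF4-AM substrate added 2 h at room temperature; 460/530 nm emission ratio fitted upward versus DMSO.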

[8] = CCTE_Harrill_HTTr_Viability_MCF7: CCTE's 6-hour Cell Viability Assessment for the High-Throughput Transcriptomics (HTTr) Platform, in MCF-7 cells cultured in DMEM + 10% fetal bovine serum, Harrill Lab (AID 2284010; active = hit-call score of the fitted dose curve at least 0.9, where 1 is the maximum; inactive = score below 0.9)
Method in brief: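 Eight-point concentration series, six-hour exposure. Propidium iodide exclusion imaged to assess membrane integrity as a cytotoxicity readout; bidirectional fitting was done with DMSO as negative control and activity baseline.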

[9] = CCTE_Harrill_HTTr_Apoptosis_MCF7: CCTE's 6-hour Apoptosis Assessment for the High-Throughput Transcriptomics (HTTr) Platform, in MCF-7 cells cultured in DMEM + 10% fetal bovine serum, Harrill Lab (AID 2284011; active = hit-call score of the fitted dose curve at least 0.9, where 1 is the maximum; inactive = score below 0.9)
Method in brief: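 High-content imaging of CellEvent Caspase 3/7 Green signal follows a six-hour exposure, with eight concentrations per chemical. MCF-7 cells grown in DMEM plus 10% fetal bovine serum; activity fitted in both directions against DMSO.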

[10] = CCTE_Harrill_HTTr_CellCount_MCF7: CCTE's Cell Proliferation Assessment for the High-Throughput Transcriptomics (HTTr) Platform, Harrill Lab (AID 2284012);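 also: count of Hoechst-stained nuclei per well by high-content imaging in MCF-7 cells; cells exposed to compound for six hours; intended direction is loss of nuclei count meaning fewer cells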
Method in brief: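 For this full-screen endpoint, MCF-7 cultures received eight compound dilutions for six hours. Well nuclei counts from Hoechst imaging were analyzed relative to DMSO.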

[11] = CCTE_Padilla_ZF_144hpf_TERATOSCORE: (Legacy) CCTE's 144 Hour Post-fertilization zebrafish Assay Teratoscore, Padilla Lab (AID 2283679; active = hit-call score of the fitted dose curve at least 0.9, where 1 is the maximum; inactive = score below 0.9;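 also: zebrafish embryos with chorions exposed by immersion from 6-8 hpf to 5 dpf with daily renewal; teratogenicity score from eye scoring of death hatching and malformations at 144 hpf; higher score means more developmental defects relative to DMSO baseline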)
Method in brief: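 Larvae scored by eye at 144 hpf for death, hatching and malformations after a day in clean Hanks'. Before that, daily-renewed exposure at 80 uM (0.4% DMSO, 26C) from roughly 6-8 hpf through 5 dpf, 4 embryos per chemical.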

[12] = CCTE_Shafer_MEA_dev_firing_rate_mean: CCTE's Neural Network Formation Assay for Mean Firing Rate, Shafer Lab (AID 2284031; active = hit-call score of the fitted dose curve at least 0.9, where 1 is the maximum; inactive = score below 0.9;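 also: curve fitted for loss of firing so AC50 reflects decreased mean firing rate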)
Method in brief: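 Extracellular spike frequency, AUC over DIV 5–12 recordings, in rat cortical neuron MEA cultures dosed from plating; loss direction vs DMSO.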

[13] = CCTE_Shafer_MEA_dev_per_burst_spike_percent: CCTE's Neural Network Formation Assay for Percent of Spikes in a Burst, Shafer Lab (AID 2284032; active = hit-call score of the fitted dose curve at least 0.9, where 1 is the maximum; inactive = score below 0.9;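 also: fitted as a decrease in burst spike percentage below DMSO baseline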)
Method in brief: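 Value is trapezoidal AUC over recordings on days 5, 7, 9 and 12 of the well-mean fraction of spikes falling in single-electrode bursts; rat cortical cultures exposed continuously from plating, treatment renewed DIV 5 and 9, fitted downward against DMSO.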

[14] = CCTE_Shafer_MEA_dev_active_electrodes_number: CCTE's Neural Network Formation Assay for Number of Active Electrodes, Shafer Lab (AID 2284040);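 also: potency for loss of active electrodes versus DMSO so lower counts are hits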
Method in brief: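 Developing rat cortical networks on MEAs, exposed DIV 0–12. Value is the AUC of active-electrode counts (≥5 spikes/min) from days 5, 7, 9, 12, relative to DMSO.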

[15] = CCTE_Shafer_MEA_dev_burst_rate: CCTE's Neural Network Formation Assay for Burst Rate, Shafer Lab (AID 2284042; active = hit-call score of the fitted dose curve at least 0.9, where 1 is the maximum; inactive = score below 0.9;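 also: potency for loss of burst rate below DMSO control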)
Method in brief: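 Rat primary cortical cultures on PEI/laminin MEA; compound from plating, re-dosed at DIV 5, 9 media change. Single-electrode bursts/recording length, well mean of active electrodes; AUC over DIV 5–12 recordings; loss-of-signal vs DMSO.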

[16] = CCTE_Shafer_MEA_dev_per_burst_interspike_interval: CCTE's Neural Network Formation Assay for Burst Interspike Interval, Shafer Lab (AID 2284044; active = hit-call score of the fitted dose curve at least 0.9, where 1 is the maximum; inactive = score below 0.9;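 also: potency for a decrease of within-burst interspike interval below DMSO level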)
Method in brief: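 Mean interspike interval within single-electrode bursts, averaged over bursting electrodes, from rat cortical cultures on MEA plates recorded on days 5, 7, 9 and 12. Continuous compound exposure from plating; trapezoidal AUC fitted downward relative to DMSO.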

[17] = CCTE_Shafer_MEA_dev_burst_duration_mean: CCTE's Neural Network Formation Assay for Mean Burst Duration, Shafer Lab (AID 2284045; active = hit-call score of the fitted dose curve at least 0.9, where 1 is the maximum; inactive = score below 0.9)
Method in brief: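 Rat cortical cultures, 1.5 x 10^5 cells/well with laminin drop; continuous dosing days 0–12, media plus treatment refreshed DIV 5, 9. AxIS adaptive spike detection; mean single-electrode burst duration, AUC over four recordings, negative direction vs DMSO.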

[18] = CCTE_Shafer_MEA_dev_interburst_interval_mean: CCTE's Neural Network Formation Assay for Mean Interburst Interval, Shafer Lab (AID 2284046; active = hit-call score of the fitted dose curve at least 0.9, where 1 is the maximum; inactive = score below 0.9;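 also: well-mean interburst interval of bursting electrodes as AUC over four recording days; curve fitted for decrease in interburst interval relative to DMSO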)
Method in brief: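 Rat cortical neurons, 1.5 x 10^5 cells/well, 48-well MEA; compound from day 0 through DIV 12, media and treatment renewed DIV 5/9. Recordings DIV 5, 7, 9, 12; well-mean interburst interval → trapezoidal AUC, loss direction vs DMSO.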

[19] = CCTE_Shafer_MEA_dev_inter_network_spike_interval_mean: CCTE's Neural Network Formation Assay for Mean Inter-network Spike Interval, Shafer Lab (AID 2284047; active = hit-call score of the fitted dose curve at least 0.9, where 1 is the maximum; inactive = score below 0.9;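 as to AC50: potency for a decrease in mean inter-network spike interval below DMSO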)
Method in brief: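 Primary rat cortical neurons on PEI-coated 48-well MEAs (16 electrodes/well) were exposed from plating day 0 to DIV 12, with dosing renewed at DIV 5 and 9. Recordings at DIV 5, 7, 9, 12 were collapsed by trapezoidal AUC, loss-of-signal fit vs DMSO.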

[20] = CCTE_Shafer_MEA_dev_network_spike_number: CCTE's Neural Network Formation Assay for Number of Network Spikes, Shafer Lab (AID 2284048; active = hit-call score of the fitted dose curve at least 0.9, where 1 is the maximum; inactive = score below 0.9;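 also: synchronized bursts across electrodes counted on days 5 7 9 12 and integrated as AUC; fit as a loss of signal meaning fewer network spikes than DMSO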)
Method in brief: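 Rat cortical primary cultures on 48-well MEA (16 electrodes/well); continuous exposure DIV 0–12, full medium and treatment exchange DIV 5, 9. Readout: network spike count, AxIS adaptive detection, recordings DIV 5/7/9/12 collapsed to AUC; loss-of-signal fit, DMSO baseline.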

[21] = CCTE_Shafer_MEA_dev_network_spike_peak: CCTE's Neural Network Formation Assay for Mean Number of Electrodes in Network Spike, Shafer Lab (AID 2284049; active = hit-call score of the fitted dose curve at least 0.9, where 1 is the maximum; inactive = score below 0.9;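 also: fitted for loss of signal meaning fewer electrodes in network spikes than DMSO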)
Method in brief: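 Network-spike peak electrode count from recordings on days 5, 7, 9 and 12 was combined as trapezoidal area under the curve. Rat cortical cultures were treated continuously from plating, with compound renewed at each feed (DIV 5, 9); fits versus DMSO.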

[22] = CCTE_Shafer_MEA_dev_spike_duration_mean: CCTE's Neural Network Formation Assay for Mean Spike Duration, Shafer Lab (AID 2284051; active = hit-call score of the fitted dose curve at least 0.9, where 1 is the maximum; inactive = score below 0.9;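 also: mean network spike duration pooled as area under curve over DIV 5 to 12 recordings; potency for a decrease in mean network spike duration versus DMSO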)
Method in brief: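 Rat cortical primary cultures, 48-well MEA (16 electrodes/well); compound from plating, renewed DIV 5, 9. Network spike duration (AxIS adaptive detector) recorded DIV 5/7/9/12, combined as trapezoidal AUC; loss direction vs DMSO.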

[23] = CCTE_Shafer_MEA_dev_network_spike_duration_std: CCTE's Neural Network Formation Assay for Standard Deviation of Network Spike Duration, Shafer Lab (AID 2284052; active = hit-call score of the fitted dose curve at least 0.9, where 1 is the maximum; inactive = score below 0.9;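 also: area under curve of spike duration SD across recording days 5 to 12; hits are decreases in network spike duration SD versus DMSO vehicle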)
Method in brief: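 Rat cortical cultures, 1.5 x 10^5 cells/well, exposed continuously from plating to DIV 12 with media/compound renewal at DIV 5, 9. Spontaneous activity recorded DIV 5/7/9/12, AxIS adaptive spike detector; AUC across days; negative direction vs DMSO.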

[24] = CCTE_Shafer_MEA_dev_per_network_spike_spike_number_mean: CCTE's Neural Network Formation Assay for Mean Number of Spikes in a Network Spike, Shafer Lab (AID 2284053; active = hit-call score of the fitted dose curve at least 0.9, where 1 is the maximum; inactive = score below 0.9;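 also: fitted as decrease in spikes per network spike relative to DMSO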)
Method in brief: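 Rat cortical primary cultures on 48-well MEA; compound from day 0, re-dosed with full media change DIV 5, 9. Recorded DIV 5, 7, 9, 12; spikes in 0.05 s window at network-spike peak ÷ total network spikes; AUC; loss vs DMSO.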

[25] = CCTE_Shafer_MEA_dev_per_network_spike_spike_percent: CCTE's Neural Network Formation Assay for Percent of Spikes in a Network Spike, Shafer Lab (AID 2284054; active = hit-call score of the fitted dose curve at least 0.9, where 1 is the maximum; inactive = score below 0.9)
Method in brief: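 Read-out: percent of spikes falling in a 0.05 s window at network-spike peak, from spontaneous MEA recordings on days 5, 7, 9 and 12; trapezoidal AUC; loss of signal versus DMSO. Rat cortical cultures, compound present throughout.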

[26] = CCTE_Shafer_MEA_dev_LDH: CCTE's Lactate Dehydrogenase Assay for Cytotoxicity in the Neural Network Formation Assay, Shafer Lab (AID 2284068);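 also: exposure for twelve days from plating with re-dosing on DIV 5 and 9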
Method in brief: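 Rat cortical primary neurons, MEA culture; dosing day 0–12, full medium plus compound exchange DIV 5, 9. Read-out: LDH enzyme activity, spectrophotometric. DMSO = negative control/baseline; signal loss → cytotoxicity.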

[27] = CCTE_Shafer_MEA_dev_AB: CCTE's Alamar Blue Assay for Cytotoxicity in the Neural Network Formation Assay, Shafer Lab (AID 2284083);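 also: resazurin reduction fluorescence as viability of cultured neurons; twelve days of exposure from plating with re-dosing on DIV 5 and 9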
Method in brief: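 Rat cortical primary cultures, 1.5 x 10^5 cells/well on MEA; continuous compound exposure over 12 days of network development, re-dosed with full medium change DIV 5 and 9. Alamar Blue fluorescence; loss of signal = cytotoxicity vs DMSO baseline.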

[28] = CCTE_Shafer_MEA_dev_mutual_information_norm: CCTE's Neural Network Formation Assay for Mutual Information Normalization, Shafer Lab (AID 2284091; active = hit-call score of the fitted dose curve at least 0.9, where 1 is the maximum; inactive = score below 0.9;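 also: mutual information between electrodes summarised as area under curve across four recording days; potency is for a decrease in mutual information relative to DMSO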)
Method in brief: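 Neurons from rat cortex were seeded at 1.5 x 10^5 cells/well onto PEI-coated MEAs in a laminin drop, then exposed to compound from day 0 for twelve days. Network recordings on four days gave mutual information, summarised by AUC relative to DMSO.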

[29] = CCTE_Shafer_MEA_dev_correlation_coefficient_mean: CCTE's Neural Network Formation Assay for Mean Correlation Coefficient, Shafer Lab (AID 2284093; active = hit-call score of the fitted dose curve at least 0.9, where 1 is the maximum; inactive = score below 0.9;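 also: well mean pairwise spike train correlation integrated as AUC over recording days 5 to 12; potency fitted for loss of correlation relative to DMSO vehicle wells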)
Method in brief: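 Rat cortical cultures, 1.5 x 10^5 cells/well, dosed from day 0 for 12 days. Spontaneous spikes recorded DIV 5/7/9/12; electrode-pair correlation coefficients averaged, AUC taken. Fit in loss direction vs DMSO.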

Measured: AC50

Cellular tumor antigen p53 (Homo sapiens), sequence (P04637 whole entry, looked up): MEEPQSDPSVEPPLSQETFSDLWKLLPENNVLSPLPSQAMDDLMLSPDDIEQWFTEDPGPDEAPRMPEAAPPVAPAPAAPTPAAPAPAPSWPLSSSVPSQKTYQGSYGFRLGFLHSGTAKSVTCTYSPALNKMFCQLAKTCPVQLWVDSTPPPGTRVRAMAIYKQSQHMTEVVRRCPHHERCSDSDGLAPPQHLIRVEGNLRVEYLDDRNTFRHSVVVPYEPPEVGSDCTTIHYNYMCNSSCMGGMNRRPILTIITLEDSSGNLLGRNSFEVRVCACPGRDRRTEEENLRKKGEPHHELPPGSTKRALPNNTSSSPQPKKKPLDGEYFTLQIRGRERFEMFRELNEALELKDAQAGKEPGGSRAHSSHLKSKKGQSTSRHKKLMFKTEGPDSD

O=C(O)c1cc(=O)c2c(OCC(O)COc3cccc4oc(C(=O)O)cc(=O)c34)cccc2o1
inactive: [1] | [2] | [3] | [4] | [5] | [6] | [7] | [8] | [9] | [10]

CCOc1ccccc1O[C@H](c1ccccc1)[C@H]1CNCCO1
inactive: [1] | [2] | [3] | [4] | [5] | [6] | [7]

C=C(C)C(=O)OCCCC
inactive: [1] | [2] | [3] | [4] | [5] | [7]

CC[C@H](C)C(=O)O[C@H]1CCC=C2C=C[C@H](C)[C@H](CC[C@@H]3C[C@@H](O)CC(=O)O3)[C@H]21
active: [11] 8.02 nM and 2.39 nM | [12] 1.41 µM and 8.96 µM | [13] 1.4 µM and 2.83 µM | [14] 1.15 µM and 875 nM | [15] 253 nM and 2.69 µM | [16] 3.11 µM and 8.52 µM | [18] 3.03 µM and 2.52 µM | [19] 696 nM | [20] 71.9 nM and 226 nM | [21] 960 nM and 912 nM | [22] 1.05 µM and 983 nM | [23] 665 nM and 700 nM | [24] 940 nM and 915 nM | [25] 277 nM and 554 nM | [26] 215 nM | [27] 687 nM and 2.01 µM | [28] 353 nM and 881 nM | [29] 571 nM and 928 nM
inactive: [1] | [2] | [3] | [4] | [5] | [6] | [7] | [17] | [19]

O=C(O)P(=O)(O)O
inactive: [1] | [2] | [3] | [4] | [5] | [7]

CCOc1ccccc1C(N)=O
inactive: [1] | [2] | [3] | [4] | [5] | [6] | [7]

O=C(O)c1cc(O)c2c(c1)C(=O)c1cccc(O)c1C2=O
inactive: [1] | [2] | [3] | [4] | [5] | [6] | [7]
